We go through 7 compounds from the supplement of paper PMC8975748.

Counter-ions that a name gives are not always drawn. ± gives the standard deviation of the averaged measurements.

Assay [1] deals with Saccharomyces cerevisiae BY4741 SeMeCo community. As to the kind of experiment: mean cell size (pixel area) (pixels); higher = larger cells. Particulars: 10 µM; 24 h; SM minimal medium. The procedure, abridged: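 A four-plasmid fluorescent Saccharomyces cerevisiae BY4741 community was tested; each plasmid complements one auxotrophy and carries a fluorescent marker. An overnight preculture at OD600 = 1.0 was diluted to OD600 = 0.3, and 70 µl was added to 384-well plates acoustically predosed with drug (final 10 µM) in SM medium for 24 h. Cells were fixed with paraformaldehyde and imaged by automated confocal microscopy, with analysis in Harmony. Mean cell pixel area per well is averaged over 3 replicates. Same SeMeCo high-content imaging drug screen: Selleck FDA-approved drugs at 10 µM, 24 h in SM medium, 384-well plates, 3 replicates.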

Assay [2] has the same test system. As to the kind of experiment: z-score of prototroph abundance vs DMSO median; higher = larger share of this subpopulation than in DMSO controls. To be noted: 10 µM; 24 h; SM minimal medium; subpopulation (auxotrophy): Prototroph. Summed up: (§1)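 Cells of a Saccharomyces cerevisiae BY4741 community, carrying four plasmids that each restored one auxotrophy and encoded a distinct fluorescent protein, were pre-grown overnight to OD600 1.0 and diluted to 0.3. A 70 µl volume was added to 384-well plates acoustically predosed with library drugs (10 µM final) and grown 24 h in minimal SM medium. After paraformaldehyde fixation, automated confocal microscopy was used, with single-auxotroph fluorescent strains for thresholds and autofluorescence correction. The abundance of each subpopulation was scored as a z-score against the vehicle-well median.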

The test system is the same in assay [3]. Nature of the assay: z-score of subpopulation abundance vs DMSO median, subpopulation auxotrophic for M; higher = larger share of this subpopulation than in DMSO controls. To be noted: 10 µM; 24 h; SM minimal medium; subpopulation (auxotrophy): M. The procedure, abridged: as §1
The test system is the same in assay [4]. As to the kind of experiment: z-score of subpopulation abundance vs DMSO median, subpopulation auxotrophic for L; higher = larger share of this subpopulation than in DMSO controls. Particulars: 10 µM; 24 h; SM minimal medium; subpopulation (auxotrophy): L. The procedure, abridged:
as §1

Assay [5] shares this test system. Nature of the assay: z-score of subpopulation abundance vs DMSO median, subpopulation auxotrophic for U; higher = larger share of this subpopulation than in DMSO controls. To be noted: 10 µM; 24 h; SM minimal medium; subpopulation (auxotrophy): U. The procedure, abridged:
as §1

For assay [6] the test system is unchanged. As to the kind of experiment: z-score of subpopulation abundance vs DMSO median, subpopulation auxotrophic for H; higher = larger share of this subpopulation than in DMSO controls. Particulars: 10 µM; 24 h; SM minimal medium; subpopulation (auxotrophy): H. The procedure, abridged: as §1
Assay [7] has the same test system. As to the kind of experiment: z-score of subpopulation abundance vs DMSO median, subpopulation auxotrophic for LU; higher = larger share of this subpopulation than in DMSO controls. To be noted: 10 µM; 24 h; SM minimal medium; subpopulation (auxotrophy): LU. The procedure, abridged:
as §1

The test system is the same in assay [8]. Nature of the assay: z-score of subpopulation abundance vs DMSO median, subpopulation auxotrophic for LM; higher = larger share of this subpopulation than in DMSO controls. Particulars: 10 µM; 24 h; SM minimal medium; subpopulation (auxotrophy): LM. The procedure, abridged: as §1
Assay [9] shares this test system. Nature of the assay: z-score of subpopulation abundance vs DMSO median, subpopulation auxotrophic for HM; higher = larger share of this subpopulation than in DMSO controls. To be noted: 10 µM; 24 h; SM minimal medium; subpopulation (auxotrophy): HM. The procedure, abridged:
as §1

For assay [10] the test system is unchanged. Nature of the assay: z-score of subpopulation abundance vs DMSO median, subpopulation auxotrophic for HU; higher = larger share of this subpopulation than in DMSO controls. Particulars: 10 µM; 24 h; SM minimal medium; subpopulation (auxotrophy): HU. The procedure, abridged: as §1
Assay [11] shares this test system. As to the kind of experiment: z-score of subpopulation abundance vs DMSO median, subpopulation auxotrophic for UM; higher = larger share of this subpopulation than in DMSO controls. Particulars: 10 µM; 24 h; SM minimal medium; subpopulation (auxotrophy): UM. The procedure, abridged:
as §1

Assay [12] has the same test system. Nature of the assay: z-score of subpopulation abundance vs DMSO median, subpopulation auxotrophic for HL; higher = larger share of this subpopulation than in DMSO controls. To be noted: 10 µM; 24 h; SM minimal medium; subpopulation (auxotrophy): HL. The procedure, abridged: as §1
For assay [13] the test system is unchanged. As to the kind of experiment: z-score of subpopulation abundance vs DMSO median, subpopulation auxotrophic for HLU; higher = larger share of this subpopulation than in DMSO controls. To be noted: 10 µM; 24 h; SM minimal medium; subpopulation (auxotrophy): HLU. Summed up: as §1
The test system is the same in assay [14]. Nature of the assay: z-score of subpopulation abundance vs DMSO median, subpopulation auxotrophic for HLM; higher = larger share of this subpopulation than in DMSO controls. To be noted: 10 µM; 24 h; SM minimal medium; subpopulation (auxotrophy): HLM. The procedure, abridged:
as §1

For assay [15] the test system is unchanged. Nature of the assay: z-score of subpopulation abundance vs DMSO median, subpopulation auxotrophic for HUM; higher = larger share of this subpopulation than in DMSO controls. To be noted: 10 µM; 24 h; SM minimal medium; subpopulation (auxotrophy): HUM. The procedure, abridged:
as §1

Assay [16] has the same test system. As to the kind of experiment: z-score of subpopulation abundance vs DMSO median, subpopulation auxotrophic for LUM; higher = larger share of this subpopulation than in DMSO controls. To be noted: 10 µM; 24 h; SM minimal medium; subpopulation (auxotrophy): LUM. Summed up:
as §1

Assay [17] has the same test system. As to the kind of experiment: z-score of subpopulation abundance vs DMSO median, subpopulation auxotrophic for HLUM; higher = larger share of this subpopulation than in DMSO controls. Particulars: 10 µM; 24 h; SM minimal medium; subpopulation (auxotrophy): HLUM. The procedure, abridged:
as §1

In assay [1], `CCOC(=O)CCC(=O)O[C@H]1[C@H](O[C@@H]2[C@@H](C)[C@H](O[C@H]3C[C@@](C)(OC)[C@@H](O)[C@H](C)O3)[C@@H](C)C(=O)O[C@H](CC)[C@@](C)(O)[C@H](O)[C@@H](C)C(=O)[C@H](C)C[C@@]2(C)O)O[C@H](C)C[C@@H]1N(C)C` [Erythromycin Ethylsuccinate] showed a mean cell size of 12.4 ± 0.15. Moreover, the “z-score of prototroph abundance” value in assay [2] was -2.21. In addition, the “z-score of subpopulation abundance” value in [3] was 1.39; in [4] it was 2.32; in assay [5], -0.67; in assay [6], 1.99; in assay [7], 0.76; in assay [8], 3.22. Moreover, the “z-score of subpopulation abundance” value in assay [9] is 3.14; in [10] it was 0.76; in assay [11], -0.31; in assay [12], 3.1; in assay [13], 1.44; in assay [14] it was 2.71. For the same compound, the “z-score of subpopulation abundance” value in [15] stood at 1.68; in assay [16] it was 2.68.
In turn, `CN1C2CCCC1CC(NC(=O)c1nn(C)c3ccccc13)C2` (stereo not given) [Granisetron] showed a mean cell size in [1] of 12.3 ± 0.14. In addition, the “z-score of prototroph abundance” value in assay [2] is -0.04. Moreover, the “z-score of subpopulation abundance” value was 1.71 in [3]; -0.54 in [4]; 0.07 in assay [5]; -1.03 in assay [6]; -0.92 in [7]; -0.49 in assay [8]. For the same compound, the “z-score of subpopulation abundance” value in assay [9] is 0.6; in assay [11] it was 0.55; in assay [12], -1.17; in assay [13], -0.07; in assay [14], -0.1; in [15], 0.05. Also, the “z-score of subpopulation abundance” value in assay [16] is -0.48; in assay [17], -0.81.
For the compound `CO/N=C(\C(=O)N[C@@H]1C(=O)N2C(C(=O)O)=CCS[C@H]12)c1csc(N)n1` [Ceftizoxime], in assay [1], the mean cell size was determined as 12.47 ± 0.084. The “z-score of prototroph abundance” value in assay [2] was 0.78. The “z-score of subpopulation abundance” value in assay [3] was 0.26; in [4], -0.19; in [5], -0.63; in [6], -0.86; in [7], -0.12; in assay [8] it was -0.02. Moreover, the “z-score of subpopulation abundance” value is -0.82 in [9]; -1.12 in assay [13]; -0.37 in [14]; -1.23 in assay [15]; -0.44 in [16]; -0.49 in assay [17].
In turn, `C=CCCCCCCCCC(=O)[O-].C=CCCCCCCCCC(=O)[O-].[Zn+2]` [Zinc Undecylenate] gave a mean cell size in assay [1] of 11.6 ± 0.15. Further, the “z-score of prototroph abundance” value in assay [2] was 2.41. For the same compound, the “z-score of subpopulation abundance” value in [3] is -3.83; in assay [4], -1.01; in assay [5], -0.17; in assay [6], -1.44; in assay [7], -1.37; in [8] it was -2.11. The “z-score of subpopulation abundance” value is -2.65 in assay [9]; 3.75 in [13]; -0.76 in [14]; -0.02 in assay [15]; -0.54 in assay [16]; 3.48 in assay [17].
On to `CC1(C)S[C@@H]2[C@H](NC(=O)[C@H](C(=O)O)c3ccsc3)C(=O)N2[C@H]1C(=O)O` [Ticarcillin sodium], for which, in [1], the mean cell size is 12.4 ± 0.22. Moreover, the “z-score of prototroph abundance” value in assay [2] was -0.89. Also, the “z-score of subpopulation abundance” value in assay [3] is 1.32; in [4], 2.72; in [5] it was -0.93; in [6] it was 0.6; in assay [7] it was 1.74; in assay [8] it was 2.06. Further, the “z-score of subpopulation abundance” value in assay [10] was -0.4; in assay [12] it was 2.48; in [13], 1.46; in assay [14], 1.43; in assay [15] it was 0.83; in [16], 1.35. The “z-score of subpopulation abundance” value in assay [17] is 1.75.
For `CC/C(=C(\c1ccccc1)c1ccc(OCCN(C)C)cc1)c1ccccc1` [Tamoxifen], in [1], the mean cell size came out at 11.75 ± 0.092. In [2], the “z-score of prototroph abundance” value was -0.91. Moreover, the “z-score of subpopulation abundance” value is 0.18 in assay [3]; 0.96 in [4]; -0.18 in assay [5]; 1.57 in assay [6]; 0.89 in assay [7]; 1.82 in assay [8]. Further, the “z-score of subpopulation abundance” value in assay [10] was found to be 1.39; in [11], 0.21; in [12], 0.95; in [13], 0.93; in assay [14] it was 0.89; in assay [15] it was 0.85. In addition, the “z-score of subpopulation abundance” value in [16] stood at 0.23; in assay [17], 0.09.
Compound `O=C1CN2Cc3c(ccc(Cl)c3Cl)N=C2N1` [Anagrelide HCl] gave a mean cell size in assay [1] of 12.3 ± 0.29. In assay [2], the “z-score of prototroph abundance” value is 0.08. For the same compound, the “z-score of subpopulation abundance” value is -0.78 in assay [3]; -0.32 in assay [4]; -0.23 in assay [5]; -0.25 in assay [6]; -0.64 in [7]; -0.53 in assay [8]. Besides, the “z-score of subpopulation abundance” value in assay [10] was 0.3; in assay [13] it was 0.58; in assay [14], 1.02; in assay [15], 0.14; in [16], -0.58; in [17] it was 0.12.
